HCV inh: qHTS Assay for Inhibitors of Hepatitis C Virus (HCV); Potency, µM (top dose mostly 41.8 µM), inactives show top-dose activity change, negative = inhibition, most hits filed as inhibitors; actives 3.4% (n = 340,000); Huh7.5.1 HCVcc-Cre infection, luciferase reporter, 44 h; active means well fitted inhibition curve with a large enough effect; inconclusive means small, poorly fitted or top-dose-only effect, or another doubt; inactive means no such curve, though single readings can be large or run the other way; further: potency means the concentration at half of the fitted maximal effect; on the % scale 0 is the no-effect control and ±100 the full control effect
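HCVcc-Cre virus at an moi near 0.5 was added right after compound to cells cultured 4 h from seeding (1,000 cells/well). Luciferase activity was determined 44 h later, 15 min after substrate addition at RT.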
Marburg entry inh: qHTS for inhibitors of binding or entry into cells for Marburg Virus | Marburg virus pseudotyped entry inhibition, cell reporter | Potency, µM (series often up to 37.8 µM), inactives show at the top dose activity change, negative = inhibition, actives largely listed as inhibitors | actives 1.8% (n = 300,000) | AID 540276, 2011; calls by dose curve; tested in HEK293 cells; further: potency means the concentration at half of the fitted maximal effect; on the % scale 0 is the no-effect control and ±100 the full control effect
LASV entry inh: qHTS for Inhibitors of binding or entry into cells for Lassa Virus; Lassa virus pseudotype entry inhibition, cell reporter; Potency, µM (titrated, usually from 37.9 µM), for inactives: top-dose activity change, negative = inhibition, actives largely listed as inhibitors; actives 1.2% (n = 300,000); AID 540256, 2011; calls by dose curve; tested in HEK293 cells; further: potency means the concentration at half of the fitted maximal effect; on the % scale 0 is the no-effect control and ±100 the full control effect; nearly all actives have a fitted effect of over 50% in size
SARS PLP yeast: qHTS of Yeast-based Assay for SARS-CoV PLP | Potency, µM (titrated, usually from 32.9 µM), inactives show top-dose activity, positive = growth rescue, usual class: activators | actives 0.19% (n = 330,000) | S. cerevisiae expressing SARS-CoV PLpro, growth rescue; calls by dose curve; further: potency means the concentration at half of the fitted maximal effect; 0% is about no effect; nearly all actives have a fitted effect of over 55% in size
FMDV inh: High Throughput Screening for Foot and Mouth Disease Virus Antivirals; Potency, µM (series often up to 57.9 µM), without a hit: top-dose activity change, negative = inhibition, hits mostly inhibitors; FMDV antiviral cell-based qHTS; actives 1.2% (n = 410,000); calls by dose curve; tested in HEK293T cells; further: read-out not given here; potency means the concentration at half of the fitted maximal effect; on the % scale 0 is the no-effect control and ±100 the full control effect; nearly all actives have a fitted effect of over 45% in size
HCMV antiviral: qHTS Assay for inhibitors of the human cytomegalovirus (HCMV); HFF cells, HCMV-luciferase reporter, 72 h; hits give low values; activity change, negative = inhibition, % at 57.5 µM; actives 4.5% (n = 410,000); AID 1259415, 2018; in the data active means activity change below about -60%; inconclusive means no clear call, values can overlap the other calls; inactive means above about -39%; further: on the % scale 0 is the no-effect control and ±100 the full control effect
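Inhibition of viral replication was scored as loss of reporter luminescence in HFFs infected with HCMV-luciferase (MOI 1 PFU/cell) for 72 h; compounds tested at 2 doses, normalized to buffer and Salinomycin controls.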
* marks the source's active call; other numbers are inactive results; ? = inconclusive; · = not tested or not shown; [ ] = dose if it differs, or a comment. The list is not random: actives were taken first. Their share in the collection is about 8%.

SMILES	HCV inh	Marburg entry inh	LASV entry inh	SARS PLP yeast	FMDV inh	HCMV antiviral
C=CCCc1ccc(C#N)c(SCc2c(C(=O)OCC)c3cc(OC(C)=O)c(Br)cc3n2C)n1	?	?	7.9µM*	-11%	?	·
O=S(=O)(c1ccc(OCC(O)CNC23CC4CC(CC(C4)C2)C3)c(Cl)c1)N1CCOCC1 (centres undefined)	?	2µM*	-3%[46.1 µM]	0%	-1%	-12
O=C(CSc1ccc2c(c1)OCCO2)Nc1ccc(Cl)cn1	-22%	9%	?	6%	-3%	-86*
O=C(O)C(Cc1ccc(OS(=O)(=O)Cc2ccccc2)cc1)NS(=O)(=O)Cc1ccccc1 (centres undefined)	6%	7%[46.1 µM]	-1%[46.1 µM]	·	-2%	-60*
Cc1ccc(NS(=O)(=O)c2cccc(C(=O)N/N=C/c3c(C)nn(-c4ccccc4)c3N3CCCC3)c2)c(C)c1	13µM*	-44%	?	-4%	-17%	33
CCc1ccc(NC(=O)c2ccc(F)c(S(=O)(=O)N3CCc4ccccc4C3)c2)cc1	·	·	?	·	-30%	-68*
O=C(COc1ccccc1-c1nc(-c2ccccc2)no1)Nc1ccccc1[N+](=O)[O-]	·	?	-20%[46.1 µM]	·	20%	-2
O=C1C(Cl)=C(NCCN2CCCCC2)C(=O)c2ccccc21	7.9µM*	·	·	30%	40µM*	·
CC(Sc1ncnc2ccccc12)C(=O)Nc1ccc2c(c1)OCCO2 (centres undefined)	13µM*	?	-23%	7%	16µM*	-73*
CS(=O)(=O)N(CC(O)CON=C1c2ccccc2-c2ccccc21)c1ccc(F)cc1 (centres undefined)	?	?	4%	·	·	-20
CCN1CCCC1CN(Cc1cc2ccc(C)cc2[nH]c1=O)C(=S)Nc1cccc(OC)c1 (centres undefined)	?	10µM*	?	0%	0%	-32
COc1ccc(C2CC(c3ccccc3)=NN2C(=O)COC(=O)c2cccc(O)c2)cc1 (centres undefined)	?	?	-21%[46.1 µM]	0%	-4%	-3
COC(=O)c1ccc(COc2ccccc2/C=N/NS(=O)(=O)c2ccc(C)cc2)cc1	·	?	-31%[14.3 µM]	-5%	59%	-94*
COc1ccc2[nH]cc(CCN3C(=O)CCC3=O)c2c1	6%	8%	-8%	4%	-8%	-10
CS(=O)(=O)N1CCC[C@@]2(CCN(c3ccccn3)C2)C1	·	·	·	·	-13%	·
CCn1c(Nc2ccccc2Cl)nc2ccccc21	-23%	-13%[46.1 µM]	2%	-1%	-2%	-6
COc1ccc(C(=O)C2CCCN(Cc3cc(C)c(O)c(C)c3)C2)c(OC)c1 (centres undefined)	?	-51%	1%	11%	-24%	10
COc1ccc(Cn2c(O)c(C=Nc3ccccc3)c3ccccc3c2=O)cc1	-5%	14%	?	13%	-12%	-63*
Cc1ccc2onc(CNC(=O)NCc3ccccc3)c2c1	·	·	-19%[46.1 µM]	·	29%	7
CCc1ccccc1NC(=O)N1CCN(c2cc(-c3noc(C)n3)ccc2C)CC1	·	·	14%[46.1 µM]	·	-23%	4
CCOc1ccccc1C(=O)Nc1ccccc1C(N)=O	4%	-24%	-1%	-11%	0%	-6
COc1ccc(-c2cc(OC)c3ccccc3n2)cc1	?	-16%	14%	-10%	24%	32
Clc1cccc(Nc2ncnc3c2cnn3-c2ccccc2)c1	11µM*	·	·	-13%	3%	-32
Cc1ccc(NC(=O)C2COc3ccccc3O2)cc1S(=O)(=O)N1CCCCC1 (centres undefined)	11µM*	·	·	-2%	?	?
COC(=O)c1cccc(Nc2nc(-c3ccncc3)nc3ccccc23)c1	?	?	?	-5%	-18%	26
SMILES	HCV inh	Marburg entry inh	LASV entry inh	SARS PLP yeast	FMDV inh	HCMV antiviral
COc1ccc(-c2csc(N(CCCN(C)C)C(=O)c3ccc(F)cc3)n2)cc1	-12%	-25%	10%	-5%	-9%	65
CC1=C(O)C(=O)C=C2C1=CC=C1[C@]2(C)CC[C@@]2(C)C3C[C@](C)(C(=O)O)CC[C@@]3(C)CC[C@@]12C (some centres undefined)	·	·	·	·	4µM*	·
C/C(=N/NC(=O)c1ccncc1)c1ccc(NC(=O)c2ccc(Cl)cc2Cl)cc1	-2%	?	1%[46.1 µM]	-3%	5%	36
COc1ccc(Nc2nnc(SCC(=O)/C=C3/N(C)c4ccccc4C3(C)C)s2)cc1	?	?	14µM*	-36%	20µM*	-74*
CNCCNC[C@H](Cc1cccc2ccccc12)NCCc1ccccc1	?	·	·	-5%	-20%	-100*
O=C(c1cccc(Cl)c1)N1CCC(=O)N(C(COCc2cccc(Cl)c2)Cc2ccccc2)CC1 (centres undefined)	?	-17%	15µM*	6%	-21%	0
CCOc1ccccc1C(=O)NC(C)CCc1ccccc1 (centres undefined)	-12%	·	·	·	-3%	-36
COC(=O)C/C=C/[C@@H](C)[C@@H](/C=N/OC[C@@H](O)COCc1ccco1)OC	·	-14%[14.2 µM]	·	·	·	·
CC1(C(=O)Nc2ccc(Cl)c(C(F)(F)F)c2)Cc2c(-c3cccc(C(N)=O)c3)ccnc2O1 (centres undefined)	·	·	·	·	?	-31
COc1ccc(-c2noc(N3CCC(C(=O)Nc4cccc(OC)c4)CC3)n2)cc1	22µM*	·	·	-5%	-22%	-30
O=C(Nc1sc2c(c1C(=O)Nc1ccccc1Cl)CCCC2)c1ccccc1F	·	6%[46.1 µM]	0%[46.1 µM]	·	27%	13
COc1cc(CN(C)c2ncnc3sccc23)ccc1OC(F)F	?	2.8µM*	-11%	0%	?	?
Cc1ccccc1NC(=O)CSc1nc2ncc(Cl)cc2[nH]1	-11%	·	·	-2%	-1%	-13
COc1ccc(OC)c(NC(=S)N2CCN(c3ccccn3)CC2)c1	23%	-2%[46.1 µM]	?	-19%	15%	-28
CCOc1ccc(OCC)c(NS(=O)(=O)c2ccc3c(c2)CCCN3C(C)=O)c1	·	·	25%[46.1 µM]	·	46%	0
CC(=O)N(C1=NCCCS1)c1ccc(Cl)cc1	22%	?	?	2%	-16%	17
CC(C)N(CC(=O)Nc1ccc(Cl)cc1C(F)(F)F)C(=O)CCl	4µM*	10µM*	?	-3%	16µM*	-99*
COc1ccccc1CNC(=O)C(=O)NCCC1CCCCN1S(=O)(=O)c1cccs1 (centres undefined)	11µM*	?	?	-3%	?	-12
Cc1ccccc1C1=NOC2CN(C(=O)COc3ccccc3)CC12 (centres undefined)	·	·	·	·	·	-23
CC(C)c1ccc2c(c1)C1(NN=C(c3ccccc3)S1)C(=O)N2 (centres undefined)	?	?	?	-80%	-20%	16
CCC(Sc1nc(-c2ccccc2)[nH]c1S(=O)(=O)c1ccc(C)cc1)C(=O)O (centres undefined)	·	5%[46.1 µM]	0%[46.1 µM]	·	0%	6
